PubChem BioAssay AID2013 (Sanford-Burnham Center for Chemical Genomics, 2009)
Screen size: about 290,000 compounds; about 370 (0.13%) were called active. The full list was thinned out, with actives kept by preference. Entries with a potency or affinity are not part of this list. A number with no mark means an inactive call.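 How the source made its calls: active means spots per cell inhibited over 60%, with over 100 cells counted and total cytoplasm intensity under 500,000; inconclusive means wells with under 100 cells, flagged as likely toxic; inactive means the rest.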

These compounds were tested against G-protein coupled receptor 55 (Homo sapiens) (UniProt Q9Y2T6) (assay: inhibition of LPI-stimulated GPR55 beta-arrestin translocation – imaging, U2OS, beta-arrestin-GFP, LPI agonist, primary screen (AID 2013;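 further: U2OS cells stably carrying GPR55 and arrestin-GFP stimulated by 5 µM LPI near EC80; imaged beta-arrestin-GFP aggregate spots per cell after agonist stimulation; plate controls were LPI-stimulated DMSO wells for no effect and DMSO wells without LPI for full effect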)). Conditions: LPI antagonism, at 10 µM, hits give high values.
G-protein coupled receptor 55 (Homo sapiens), sequence (Q9Y2T6 whole entry, looked up): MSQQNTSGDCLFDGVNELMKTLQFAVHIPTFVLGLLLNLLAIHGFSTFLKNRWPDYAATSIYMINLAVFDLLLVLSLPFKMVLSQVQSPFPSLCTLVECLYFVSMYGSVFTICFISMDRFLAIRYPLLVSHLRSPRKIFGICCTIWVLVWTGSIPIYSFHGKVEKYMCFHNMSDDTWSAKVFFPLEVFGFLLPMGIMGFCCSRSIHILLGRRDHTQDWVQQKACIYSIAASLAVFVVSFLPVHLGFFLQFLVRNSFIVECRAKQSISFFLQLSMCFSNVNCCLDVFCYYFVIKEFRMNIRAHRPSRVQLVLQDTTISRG

SMILES | inhibition
CCCCC(O)(CCCC)C(=O)NN(C(=O)c1cccnc1Cl)c1ccccc1 | 6.1%
CCCn1c2c(c(O)c(C(=O)Nc3ncccc3O)c1=O)CCCC2 | -10.6%
COc1ccccc1NC(=S)NC(NC(=O)c1ccco1)C(Cl)(Cl)Cl (stereo not given) | 3.2%
CCCCC1(CC(=O)OC)C(=O)N(c2ccccc2)N(c2ccccc2)C1=O | -3.2%
CCCCN(C(=O)CCCc1nc2ccccc2c(=O)[nH]1)c1c(N)n(CCCC)c(=O)[nH]c1=O | 21.5%
CCc1nnc(NS(=O)(=O)c2ccc(NC(=S)NC(=O)/C=C/c3ccc(OC)cc3)cc2)s1 | 10.6%
Cc1nc2ccccc2c2c1C(=O)N(C(C)C)C2=O | -5.2%
C=CCOc1c(CNc2cccc(C(=O)O)c2)cccc1OC | 4.5%
CC12CCC(C/C1=N\N=C1\NC(=O)/C(=C\c3ccc(Cl)cc3)S1)C2(C)C (stereo not given) | 41.5%
N#CCc1c(C#N)c(N)nc(Nc2ccccc2)c1C#N | 1.4%
CCOC(=O)C1CCCN(S(=O)(=O)c2cc(Br)cc3c2N(C(=O)CC)CC3)C1 (stereo not given) | -0.6%
COc1ccc(Br)cc1/C=N/Nc1cccc(C(=O)O)c1 | 1%
COc1cc(CNCCO)cc(Cl)c1OCc1ccccc1Cl | 14.7%
Clc1nc(CN2CCCCC2)nc2sc3c(c12)CCCC3 | 61.4% (active)
N=c1c2c(-c3ccccc3)c(-c3ccccc3)n(Cc3ccco3)c2ncn1Cc1ccccc1 | 70.9% (active)
CC1=NOC(=O)/C1=C\c1ccc(-c2ccc(Cl)cc2Cl)o1 | 21%
CC(=O)Oc1ccc(C(=O)Cc2ccccn2)c(O)c1 | 1%
O=[N+]([O-])c1c(Nc2ccccn2)cc(Cl)c2nonc12 | 4.7%
CCCN1C(=O)/C(=C/C=C2\N(CC)c3ccccc3C2(C)C)SC1=S | -9%
COc1ccc(CNS(=O)(=O)c2ccc3c(c2)CCN3C(=O)C2CC2)cc1 | 5.8%
O=C(O)c1ccc(Nc2cc(Cl)c3nonc3c2[N+](=O)[O-])cc1 | 15.1%
S=c1[nH]nc(-c2ccccc2)c2ccccc12 | -20.4%
CC(C)c1ccc(CN2C(=O)NC3(CCCCCC3)C2=O)cc1 | 4.2%
CC(NC(=O)CN1CCCC1)C12CC3CC(CC(C3)C1)C2 (stereo not given) | -3.7%

SMILES | inhibition
COc1ccc(C2(C(=O)N3CCC(n4nc(-c5ccccc5)oc4=O)CC3)CC2)cc1 | 7.7%
C/C(Cl)=C\CSc1nnc2n(N)c(=O)c3ccccc3n12 | -16.2%
CN(C(=O)C1CCC1C(=O)O)c1nc(-c2ccc(Cl)s2)cs1 (stereo not given) | 11.8%
CCN(CC)CCNC(=S)N1CCn2c(nc3ccccc32)C1 | 3.9%
Cc1ccc(NC2=C/C(=N/S(=O)(=O)c3cccs3)c3ccccc3C2=O)cc1 | 16%
Cc1cc(Nc2ccc(F)cc2F)n2ncnc2n1 | -4.7%
Oc1ccc(C2=NN(c3ccccc3)C(c3ccc(F)cc3)C2)cc1 (stereo not given) | 60.3% (active)
O=C1NC(=S)N/C1=C/c1cc2c(cc1[N+](=O)[O-])OCO2 | 4.7%
COC(=O)c1c(-c2ccccc2)csc1N | 1.1%
CCN(CC)S(=O)(=O)c1ccc(N2CCOCC2)c(NC(=O)COc2ccccc2C#N)c1 | -13.6%
Cc1c(C(=O)NCCN2CCCC(O)C2)oc2c(F)cccc12 (stereo not given) | 26.6%
CCOC(=O)c1c(N)sc(-c2ccccc2)c1C | -6.5%
CCCCS(=O)(=O)Nc1ccc(Cc2ccncc2)cc1 | 14.3%
CCOC(=O)C1CCCN(C(=O)C2CCC(CNS(=O)(=O)c3ccc(NC(C)=O)cc3)CC2)C1 (stereo not given) | -10.7%
COc1ccc(CCNC(=O)[C@H](C)NC(=O)[C@@H]2CSC3c4ccccc4C(=O)N32)cc1 (stereo not given in full) | 9.5%
CCC1(C)CC(=O)N(c2ccc(F)c(Cl)c2)C(=O)C1 | 0.3%
COc1ccc(C2c3sc(=O)[nH]c3SC3C4CCC(C4)C23)cc1OC (stereo not given) | 4.6%
S=c1[nH]nc(CCc2ccc(Cl)cc2)o1 | 9.7%
CCc1ccc(CN2CCCC(C(=O)N3CCCCC3)C2)cc1 (stereo not given) | 12%
COCCN=C1N[C@@H](c2cccc(C(F)(F)F)c2)C(C(=O)OC)=C(C)N1Cc1ccccc1 | 31.8%
COC(=O)C1=C(N)Oc2c(oc(CO)cc2=O)C1c1ccc(F)cc1 (stereo not given) | 6%
COc1ccc(-c2nn(-c3ccccc3)cc2/C=C2/SC(=S)N(Cc3ccco3)C2=O)c(C)c1 | 13.6%
CCOC(=O)c1c(N)sc(C(O)(C(F)(F)F)C(F)(F)F)c1-c1ccc(Cl)cc1 | 5.7%
COc1ccc(Br)cc1S(=O)(=O)Nc1cccc(C)n1 | 9.5%

SMILES | inhibition
Cc1cccc(OCC(=O)N2CCOCC2)c1 | 15.3%
CN1Cc2c(N3CCOCC3)nc3sc(C(=O)c4ccccc4)c(N)c3c2CC1(C)C | 1.2%
Cc1nc(SCC(=O)c2cc3ccccc3oc2=O)c(C#N)c(-c2ccccc2)c1C(=O)Nc1ccccc1 | 3.8%
O=C(O)c1cc(Nc2cc(Cl)c3nonc3c2[N+](=O)[O-])ccc1O | -3.1%
COc1cc(NC(=O)CSCC(=O)Nc2cc(OC)cc(OC)c2)cc(OC)c1 | -13.3%
CCOc1ccc(NCc2cc3c(C(C)(C)C)nn(-c4ccccc4)c3[nH]c2=O)cc1 | 19.3%
CCCCC1(CO)C(=O)N(c2ccccc2)N(c2ccccc2)C1=O | -5.2%
C#CCN1C(=O)S/C(=C\c2ccc(-c3ccc(Cl)c(C(=O)O)c3)o2)C1=O | -15.9%
O=C1CC(SC(=Nc2ccccc2)Nc2ccccc2)C(=O)N1c1cccc(Cl)c1 (stereo not given) | 17.2%
O=C(Nc1ccc(C(O)(C(F)(F)F)C(F)(F)F)cc1)c1ccc(Cl)c([N+](=O)[O-])c1 | 88.6% (active)
COc1ccc(OCc2nnc(SCC(=O)Nc3ccccc3F)o2)cc1 | -6.5%
COC(=O)c1sccc1NC(=S)N1CCCCC1 | -4.6%
c1ccc2c(c1)OCC(c1csc3ncnc(N4CCOCC4)c13)O2 (stereo not given) | 18.5%
Cn1nnc2c(N3CCCCC3)nccc21 | 14.8%
Nc1c2c(nn1-c1ccc(F)cc1)CSC2 | -2.1%
Cc1ccc(/C=c2\s/c(=C(/C#N)C(=O)N3CCCC3)n(Cc3ccco3)c2=O)s1 | 5.1%
O=C(Nc1ccc(N2CCOCC2)cc1)c1cc(-c2ccncc2)nc2ccccc12 | 15.8%
Cc1ccccc1C(=O)NC(=S)NCc1ccccc1 | 2.5%
COC(=O)c1ccccc1NC(=S)NC(=O)c1ccc2c(c1)OCO2 | 7.9%
C=CCn1c(O)c(C2=c3ccccc3=NC2=O)sc1=Nc1ccc(O)cc1 | 5.2%
Cc1c(Br)cc(C(=O)NCCCN2CCOCC2)c(C)c1C | -19.3%
Oc1ccc(Nc2nc(-c3ccccc3F)nc3ccccc23)cc1 | 7.7%
Cc1ccc(OCCOc2cccc(Br)c2)c([N+](=O)[O-])n1 | 9.4%
O=C(CCC(=O)n1ncc2ccccc21)NCc1ccc(F)cc1 | -2.2%

SMILES | inhibition
COc1ccc(/C=C/c2nc3ccccc3n2C)cc1 | -8.1%
Cc1c(N=C2N=C(NC(=O)NC(C)(C)C)c3ccccc32)c(=O)n(-c2ccccc2)n1C | 1.4%
COC(=O)c1cc2c(=O)n3cccc(C)c3nc2n(Cc2cccnc2)c1=N | -5.2%
O=C(O)c1cc(-c2ccc(/C=C3/SC(=S)N(Cc4ccccc4)C3=O)o2)ccc1Cl | 61.2% (active)
CC(C)(C)c1ccc(C(=O)Nc2ccc(O)c3c(=O)cc(-c4ccccc4Cl)oc23)cc1 | 18.3%
Cc1ccccc1-n1cc(CNC(=O)CCc2nnc(CCc3ccccc3)o2)cn1 | 9.1%
COc1ccc(S(=O)(=O)NN(C)C)cc1N(C)S(=O)(=O)c1ccc(Cl)cc1 | 9.7%
COCCNC(=O)c1ccccc1NC(=O)CN(c1ccc2c(c1)OCO2)S(C)(=O)=O | 6.3%
COc1ccc(/C=C(\C#N)C(=O)OCC(=O)Nc2ccc(-c3nc4ccc(C)cc4s3)cc2)cc1 | -6.4%
O=C(NCc1ccc2c(c1)OCO2)c1nc(Cn2cc([N+](=O)[O-])cn2)no1 | -20%
COCCCNC(=O)c1ccc([N+](=O)[O-])c(Cl)c1 | 2.9%
CC(C)C(=O)Nc1ccc2c(c1)nc(CCN1CCCCC1)n2C | -5.6%
CCOC(=O)N1CCC(=NNC(=O)Cn2ccc(C(F)(F)F)n2)CC1 | -11.4%
CC(C)(C)c1ccc(C(=O)Nc2ccc(C(=O)N3CCOCC3)cc2)cc1 | 13%
C=CCN(C(=O)CNC(=O)c1ccco1)C(C(=O)NC1CCCCC1)c1ccc(F)cc1 (stereo not given) | 73.3% (active)
N#Cc1ccccc1NC(=O)CN1CCOCC1 | 9.8%
Cc1[nH]c2ccccc2c1C(=O)CSc1nc2ccccc2c(=O)n1CCCN1CCOCC1 | -7.3%
Clc1ccc(-n2nnnc2-c2cnc(-c3ccncc3)nc2-c2cccs2)cc1 | 6.4%
COc1cc(C(=O)NCC(=O)OCC(=O)c2ccc[nH]2)cc(OC)c1OC | -22.9%
COc1ccc2[nH]c3c(=O)n(/N=C/c4ccc(OC)c(CN5CCCC5)c4)c(C)nc3c2c1 | 11.7%
COc1cccc(C(c2nnnn2Cc2ccco2)N2CCN(c3cccc(C)c3C)CC2)c1OC (stereo not given) | 99.7% (active)
Cc1ccc(NC(=O)c2ccccc2OCC(=O)c2ccccc2)cc1 | -5.2%
O=C(NC1CCN(Cc2ccc(F)cc2)CC1)c1ccccc1 | 6.4%
